CHX counter = affects cycloheximide protein synthesis inhibition readout, counter-screen; cell reporter, cycloheximide protein synthesis inhibition counterscreen; max response, %; 300,000 tested, 12% active; AID 2314; in the data active means max response mostly above about 13%, no sharp cut-off; inactive means mostly below about 14%; further: read at 38.3 µM for the half of the compounds with a filed dose; 0% is about no effect
HCV inhibitor = inhibitors of hepatitis C virus infection. Huh7.5.1 HCVcc-Cre infection, luciferase reporter, 44 h. Potency, µM (titrated, usually from 41.8 µM), for inactives: at the highest dose activity change, negative = inhibition, actives largely listed as inhibitors. 340,000 tested, 3.4% active; further: potency means the concentration at half of the fitted maximal effect; on the % scale 0 is the no-effect control and ±100 the full control effect
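Luciferase read-out (15 sec integration) after a 15 min room-temperature substrate step quantifies HCVcc-Cre infection. Cells, 1,000 per well, had compound added 4 h post-plating, then virus at ~0.5 moi, and were cultured 44 h.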
Pf growth 48h = inhibits P. falciparum growth in the first generation, 48 h. P. falciparum luciferase growth in erythrocytes, 48 h. Potency, µM (titrated, usually from 28.7 µM), for inactives: at the highest dose activity change, negative = inhibition, hits mostly inhibitors. 310,000 tested, 5.9% active. AID 504832; further: potency means the concentration at half of the fitted maximal effect; on the % scale 0 is the no-effect control and ±100 the full control effect
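Cell-based growth assay: transgenic P. falciparum expressing firefly luciferase, cultured in red cells within RPMI 1640 containing 0.5% w/v Albumax, 24 mM bicarbonate and gentamycin. A drop in luciferase activity indicates inhibition.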
Shiga toxin inh = Shiga toxin inhibition; Vero cells, Shiga toxin protein synthesis inhibition reporter; AID 2315; inhibition, % at 38.7 µM; 290,000 tested, 9.2% active; in the data active means inhibition mostly above about 28%, no sharp cut-off; inactive means mostly below about 43%; further: 0% is about no effect
AMA1-RON2 inh = disrupts binding of P. falciparum AMA1 to RON2; AlphaScreen AMA1-biotinylated RON2 peptide binding; Potency, µM (series often up to 58.2 µM), for the others: top-dose activity change, negative = inhibition, usual class: inhibitors; 360,000 tested, 0.2% active; AID 720542;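 further: potency means the concentration at half of the fitted maximal effect; 0% = vehicle wells and -100% = peptide control; nearly all actives have a fitted effect of over 45% in size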
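AMA1 (3D7) with his tag at 25 nM final met compounds first, then biotinylated RON2 peptide at 25 nM; detection used donor plus acceptor beads, 10 µg/mL apiece, read by AlphaScreen after 30 min at room temperature.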
Pf growth 96h = P. falciparum growth inhibition at 96 hour, primary screen for plastid delayed-death inhibitors; P. falciparum luciferase reporter growth, 96 h; AID 504834; Potency, µM (top dose mostly 28.7 µM), for the others: at the top dose activity change, negative = inhibition, most hits filed as inhibitors; 320,000 tested, 6.9% active; further: potency means the concentration at half of the fitted maximal effect; on the % scale 0 is the no-effect control and ±100 the full control effect
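Erythrocytes infected with luciferase-expressing P. falciparum were dispensed at 2% hematocrit and 0.05% parasitemia (final), then incubated with compounds 96 hours at 37 C in 5% CO2. Luminescence after detection reagent addition reported growth.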
The depositor's hits bear a star; i = inactive; ? = inconclusive; . = no result given; + = active, no number; [ ] = another dose, or the depositor's remark. A selection: hits, their analogues and other compounds. The true share with any hit is near 21%. Unless noted, the call rests on the fitted dose curve; in most records, active means well fitted curve in the direction sought with a large enough effect; inconclusive means small, poorly fitted or top-dose-only effect, or another doubt; inactive means no such curve, though single readings can be large; an effect the other way counts as inactive or inconclusive.

SMILES	CHX counter	HCV inhibitor	Pf growth 48h	Shiga toxin inh	AMA1-RON2 inh	Pf growth 96h
Cc1cc(Cl)ccc1NC(=O)/C=N/O	2	10%	1.9µM*	8	-5%	3%
Cn1c(=O)n(CC(N)=O)c(=O)c2c1nc(Br)n2Cc1ccccc1	1	-6%	0%	-1	-2%	2.1µM*
COc1ccc(C(=O)NCCn2ccc3ccccc32)cc1OC	18*	-4%	2%	23	0%	1%
CCOC(=O)[C@]12CCCC=C1N(Cc1cccc3ccccc13)C(=O)[C@H](CC(=O)N1CCN(C(=O)c3ccco3)CC1)C2	.	.	.	.	0%	.
COc1nc(Nc2cccc(F)c2)nc(OC)n1	20*	-20%	-7%	.	8%	1%
Cc1cccc(CSc2nc3ccncc3n2CC(=O)Nc2cc(C)cc(C)c2)c1	6	-13%	26%	-7	-5%	8.3µM*
CC1(C(=O)NS(=O)(=O)c2ccc(F)cc2F)CCN1C(=O)c1ccccc1CCc1ccccc1 (centres undefined)	.	.	.	.	-9%	.
Cc1c(C(=O)Nc2ccc3nc(N4CCOCC4)sc3c2)oc2ccccc12	.	11µM*	10µM*	.	-3%	?
COc1ccc(CC(=O)NCC2CCCN(Cc3ccc(OC)cc3F)C2)cc1 (centres undefined)	0	-2%	-1%	-9	0%	9.3µM*
C#CCOCCOCCOCCNc1nc(N2CCN(C(=O)CCCCCCCCCCNC(=O)[C@H](CCCCN)n3cc(CCCC(=O)O)nn3)CC2)nc(N2CCN(C(=O)CCCCCCCCCCNC(=O)[C@H](CCCN=C(N)N)n3cc(C[C@@H](C)CC)nn3)CC2)n1	.	?	10µM*	.	-22%	13µM*
Cc1c(OCC(=O)NCCCn2ccnc2)ccc2c3c(c(=O)oc12)CCC3	-2	-8%	-11%	1	-2%	?
CC(C)CCCN1C(N(C)C)=NC[C@@H]1Cc1ccccc1	.	?	?	.	6%	?
O=C(C(=O)N1CC=C(c2ccccc2)CC1)c1c[nH]c2ccccc12	-1	0%	10%	-14	-9%[2.32 µM]	45%
CCOC(=O)c1sc(NC(=O)CSc2nnnn2-c2ccc(C)c(C)c2)nc1C	1	16%	24%	-26	2%	2.3µM*
Clc1ccc(/C=N/Nc2ccccn2)cc1	53*	18%	290%	108*	15%	-17%
O=C(c1cc(-c2ccccc2)nc2ccccc12)N1CCN(c2ccccn2)CC1	1	1%	0%	11	-3%	1%
CN(O)/C=C/C(=O)c1ccc(Br)cc1	0	-12%	0%	27	-3%	-1%
COc1ccc(C(=O)C[n+]2ccc3c(c2)nc(-c2cc(OC)c(OC)cc2OC)n3C)cc1	-1	17%	3.3µM*	-10	-13%	1µM*
N=C1/C(=C\c2ccc(-c3cccc(C(=O)O)c3)o2)C(=O)N=C2SC=C(c3ccccc3)N12	26*	14%	17%	56*	42%	13%
CC1(C(=O)Nc2ccc(Cl)c(Cl)c2)CCN1C(=O)Cc1cccc2ccccc12 (centres undefined)	.	.	.	.	-12%	.
COc1ccc(-c2noc(-c3ccccc3-c3ccccc3)n2)cc1OC	4	?	?	6	-9%	27%
CCN(CC)CCNC(=S)Nc1ccc(F)cc1	1	17%	5%	-3	-4%	10%
CCCCNC(=S)NNC(=O)c1csc(C)c1	8	10%	48%	12	81%	45%
CCOC(=O)c1sc(Nc2ccc(Br)cc2)nc1C	30*	8%	?	89*	-17%	?
O=[N+]([O-])c1nccn1C1C=CC(O)C(CO)O1 (centres undefined)	.	.	.	.	2%	.
SMILES	CHX counter	HCV inhibitor	Pf growth 48h	Shiga toxin inh	AMA1-RON2 inh	Pf growth 96h
COc1ccc(-c2nc(N)ncc2-c2csc(C)n2)c(O)c1OC	-9	8%	-2%	-5	13%	19%
O=C(Nc1ccc(C(=O)N2CCCC2)cc1)c1cc(F)c(F)cc1Cl	.	.	.	.	-5%	.
CCOC(=O)CSc1ncnc2c1cnn2-c1ccc(C)cc1	-2	9%	28%	-4	5%	13µM*
CN(/N=C/c1ccc2c(c1)OCO2)c1ccccc1	95*	-13%	139%	127*	10%[2.32 µM]	?
O=C(CSc1ncccc1C(=O)O)c1ccc2ccccc2c1	45*	-8%	120%	100*	3%	i
C/C=C/c1ccc(OCCCCN2C(=O)NC(C)(C)C2=O)c(OC)c1	14*	?	4%	25	16%	?
O=C(c1ccc2c(=O)n(Cc3ccc(Cl)cc3)c(=S)[nH]c2c1)N1CCCC1	2	13%	-18%	1	78%	?
CC(C)c1ccc(O)c(NC(=S)NC(=O)c2ccc3c(c2)OCO3)c1	53*	?	?	99*	92%	?
C/C(=N\NC(=O)c1cccc(N/N=C(\C)c2ccncc2)c1)c1ccncc1	15	-1%	?	5	56%	8.3µM*
CC(C)(C)OC(=O)NCCCCc1cn(CC(=O)N2CCN(C(=O)OC(C)(C)C)CC2)nn1	10	-2%[8.37 µM]	2%	8	-3%	9%
O=C(COC(=O)C1CCN(C(=O)c2ccc(Cl)cc2)CC1)Nc1ccccc1F	.	20%	0%	.	3%	22%
COc1ccc(C(=O)Nc2ccc(C3=NNC(=O)CC3C)cc2NC(=O)c2ccc(OC)cc2)cc1 (centres undefined)	-7	10µM*	?	6	-21%	?
COc1cccc(-c2nc3sc4c(c3c(=O)[nH]2)CCCCC4)c1	21*	13%	349%	75*	1%	448%
COC(=O)c1c(NC(=O)C2CC2)sc(C(=O)Nc2ccccc2)c1C	25*	?	22%	52*	-4%	-1%
N#CCc1ccc(C(=O)c2ccccc2)s1	18*	5%	9%	44	-3%	10%
COc1ccc(NS(=O)(=O)NC(=O)c2c[nH]c3ccccc23)cc1	-1	0%	3%	3	-14%	39%
CCOC(=O)C1CCCN(C(=O)c2cc(C)n(C(C)(C)C)n2)CC1 (centres undefined)	.	.	.	.	6%	.
Cc1c(C(=O)c2ccc(Cl)cc2Cl)cnc2cc3c(cc12)OCO3	-1	10µM*	8.3µM*	-8	-18%	13µM*
CCOc1cc2[nH]c(=S)n(Cc3ccc(C(=O)NCC(OC)OC)cc3)c(=O)c2cc1OCC	-4	-14%	?	-16	1%	?
COCC(=O)Nc1ccc(N(C)C)cc1	13	1%	30%	39	14%	.
